# Laboratory results taken from PMC11062922 (Nature Chemical Biology, 2023).
# Read-outs that look alike come from different tables or passages of the source.
# Legend:
# Set-up in all cases: species or system human, MV4-11 + K-562 + COLO205 + SK-N-BE2 + OVCAR-8
# EGFR = settings: read-out: apparent Kd, n = 1
# MET = settings: read-out: apparent Kd, n = 1
# DDR2 = settings: read-out: apparent Kd, compound concentrations: 100 nM and 1000 nM (sheet 'Samples'), n = 1
# GSK3A = settings: compound concentrations:0.3nM, 1nM, 3nM, 10nM, 30nM, 100nM, 300nM, by the legend:Standard error of the EC50 estimation as provided by the drc package.; for Kd: read-out: apparent Kd
# GSK3B = settings: compound concentrations:0.3nM, 1nM, 3nM, 10nM, 30nM, 100nM, 300nM, by the legend:Standard error of the EC50 estimation as provided by the drc package.; for Kd: read-out: apparent Kd
# LATS1 = settings: compound concentrations:0.3nM, 1nM, 3nM, 10nM, 30nM, 100nM, 300nM, by the legend:Standard error of the EC50 estimation as provided by the drc package.; for Kd: read-out: apparent Kd
# PKN1 = settings: compound concentrations:0.3nM, 1nM, 3nM, 10nM, 30nM, 100nM, 300nM, by the legend:Standard error of the EC50 estimation as provided by the drc package.; for Kd: read-out: apparent Kd
# PRKX = settings: compound concentrations:0.3nM, 1nM, 3nM, 10nM, 30nM, 100nM, 300nM, by the legend:Standard error of the EC50 estimation as provided by the drc package.; for Kd: read-out: apparent Kd
# ACOX1 = settings: read-out: apparent Kd; compound concentrations:100 nM and 1000 nM (sheet 'Samples'); n = 1
# CLK2 = settings: read-out: apparent Kd; compound concentrations:100 nM and 1000 nM (sheet 'Samples'); n = 1
# LIMK1 = settings: read-out: apparent Kd, compound concentrations: 100 nM and 1000 nM (sheet 'Samples'), n = 1
# SIK3 = settings: read-out: apparent Kd, compound concentrations: 100 nM and 1000 nM (sheet 'Samples'), n = 1
# CAMK2D = settings: read-out: apparent Kd, compound concentrations: 100 nM and 1000 nM (sheet 'Samples'), n = 1
# AKT1 = settings: read-out: apparent Kd; compound concentrations: 100 nM and 1000 nM (sheet 'Samples'), CATDS: 4.8125130234568303E-3; n = 1
# CSNK1G3 = settings: read-out: apparent Kd; compound concentrations: 100 nM and 1000 nM (sheet 'Samples'), CATDS: 4.4654853896455996E-3; n = 1
# DCTPP1 = settings: read-out: apparent Kd; compound concentrations: 100 nM and 1000 nM (sheet 'Samples'), CATDS: 4.22997641527893E-3; n = 1
# NQO1 = settings: read-out: apparent Kd; compound concentrations: 100 nM and 1000 nM (sheet 'Samples'), CATDS: 3.59016343581718E-3; n = 1
# PI4KA = settings: read-out: apparent Kd; compound concentrations: 100 nM and 1000 nM (sheet 'Samples'), CATDS: 7.2985744477334297E-3; n = 1
# RPS6KA5 = settings: read-out: apparent Kd; compound concentrations: 100 nM and 1000 nM (sheet 'Samples'), CATDS: 4.7822949231481997E-3; n = 1
# [1] = compound concentrations:100 nM and 1000 nM (sheet 'Samples')
# [2] = 1000nM,R2:0.98891896520214295,slope:0.86644868747919301,EC50 Standard Error
# [3] = 1000nM,R2:0.97796062612419798,slope:0.95181625856524898,EC50 Standard Error
# [4] = 1000nM,R2:0.99282697672558795,slope:1.31312375653091,EC50 Standard Error
# [5] = 1000nM,R2:0.99748458534068796,slope:1.1297658372901001,EC50 Standard Error
# [6] = 1000nM,R2:0.99104054700331501,slope:1.8352310088782899,EC50 Standard Error
# [7] = 1000nM,R2:0.98330827393916598,slope:1.45562792091779,EC50 Standard Error
# [8] = 1000nM,R2:0.96555674920545798,slope:0.96794765422259599,EC50 Standard Error
# [9] = 1000nM,R2:0.97889671835051595,slope:1.6751561590983699,EC50 Standard Error
# [10] = 1000nM,R2:0.97867991540409105,slope:0.79419686113227705,EC50 Standard Error
# [11] = 1000nM,R2:0.94127289372754697,slope:1.4629649923763099,EC50 Standard Error
# 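Wherever EC50 is given: competition pulldown with Kinobeads ε in cell lysates, inhibitor preincubated 45 min at 4 °C, bound kinases quantified by LC–MS/MS against DMSO control.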
# 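Wherever Kd is given: competition pulldown with Kinobeads ε in cell lysates, inhibitor preincubated 45 min at 4 °C, bound kinases quantified by LC–MS/MS against DMSO control.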
smiles,measurement,setting,value
CNC(=O)c1ccccc1Nc1nc(Nc2ccc(N3CCOCC3)cc2)ncc1Cl.Cl [GSK1576028A],potency estimated from few doses,EGFR; [1],580 nM
same,potency estimated from few doses,MET; [1],68.1 nM
CCOC(=O)N1CCC(n2cnc(-c3ccc(F)cc3)c2-c2ccnc(N)n2)CC1 [SB-219952],potency estimated from few doses,DDR2; CATDS: 9.5517965767772696E-3,979 nM
CCn1c(-c2nonc2N)nc2c(C#CC(C)(C)O)nc(OCCN)cc21.CCn1c(-c2nonc2N)nc2c(C#CC(C)(C)O)nc(OCCN)cc21.Cl.Cl [GSK902056A],EC50,GSK3A; [2],173 nM
same,Kd,GSK3A; [2],164 nM
same,EC50,GSK3B; [3],296 nM
same,Kd,GSK3B; [3],288 nM
same,EC50,LATS1; [4],87.4 nM
same,Kd,LATS1; [4],87.4 nM
same,EC50,PKN1; [5],92.3 nM
same,Kd,PKN1; [5],92.3 nM
same,EC50,PRKX; [6],127 nM
same,Kd,PRKX; [6],127 nM
Cc1cccc(Nc2nc(N[C@H]3CCCC[C@H]3N)ncc2C(N)=O)c1.Cl [GSK986310C],potency estimated from few doses,ACOX1,1340 nM
Cl.Cl.NCC(C(=O)Nc1cc(Br)c(-c2ccnc3[nH]ccc23)s1)c1ccccc1.NCC(C(=O)Nc1cc(Br)c(-c2ccnc3[nH]ccc23)s1)c1ccccc1 (stereo not shown) [GSK1269851A],potency estimated from few doses,CLK2,730 nM
COc1ccc(Nc2ncc(C#N)c(Nc3ccccc3C(N)=O)n2)cc1N1CCN(C)CC1.Cl [GSK1558669A],potency estimated from few doses,DDR2; CATDS: 6.40385177631159E-3,1140 nM
same,potency estimated from few doses,LIMK1; CATDS: 6.2092464562502302E-3,1380 nM
same,potency estimated from few doses,"MET; compound concentrations: 100 nM and 1000 nM (sheet 'Samples'), CATDS: 6.0762727664259702E-3",1600 nM
same,potency estimated from few doses,SIK3; CATDS: 6.59336570259887E-3,968 nM
O=C1N=C(NCCc2ccc(Cl)cc2)S/C1=C\c1ccc2ncccc2c1 [RO4498479-000],potency estimated from few doses,"EGFR; compound concentrations: 100 nM and 1000 nM (sheet 'Samples'), CATDS: 6.9080879323699202E-3",1730 nM
Cc1ccc(Nc2ccnc(Nc3ccc4c(c3)CS(=O)(=O)C4)n2)cc1O.Cl [GW579362A],potency estimated from few doses,CAMK2D; CATDS: 4.2472769063291602E-2,502 nM
Cn1ncc2c(N)ncnc21 [SKF-18267],potency estimated from few doses,AKT1,879 nM
same,potency estimated from few doses,CAMK2D; CATDS: 7.0756718203265796E-3,441 nM
same,potency estimated from few doses,CSNK1G3,1030 nM
same,potency estimated from few doses,DCTPP1,1170 nM
same,potency estimated from few doses,DDR2; CATDS: 4.5419231694641699E-3,994 nM
same,potency estimated from few doses,"EGFR; compound concentrations: 100 nM and 1000 nM (sheet 'Samples'), CATDS: 3.5324220214717501E-3",1890 nM
same,potency estimated from few doses,LIMK1; CATDS: 4.4629455520233396E-3,1030 nM
same,potency estimated from few doses,"MET; compound concentrations: 100 nM and 1000 nM (sheet 'Samples'), CATDS: 4.2018834707484203E-3",1190 nM
same,potency estimated from few doses,NQO1,1800 nM
same,potency estimated from few doses,PI4KA,420 nM
same,potency estimated from few doses,RPS6KA5,891 nM
same,potency estimated from few doses,SIK3; CATDS: 3.59529212961178E-3,1790 nM
CCn1c(-c2nonc2N)nc2c(C#CC(C)(C)O)nc(OCCNC)cc21.Cl [GSK949675A],EC50,GSK3A; [7],167 nM
same,Kd,GSK3A; [7],104 nM
same,EC50,GSK3B; [8],322 nM
same,Kd,GSK3B; [8],171 nM
same,EC50,LATS1; [9],238 nM
same,Kd,LATS1; [9],238 nM
same,EC50,PKN1; [10],4240 nM
same,Kd,PKN1; [10],4230 nM
same,EC50,PRKX; [11],221 nM
same,Kd,PRKX; [11],221 nM
